Only a sample is shown.
aSyn 5UTR act = Activators via SNCA 5'UTR binding, MLPCN; activity score, % (tested at 7.5 µM), hits read low; 300,000 compounds, 7.1% hits; alpha-synuclein 5'UTR reporter, activators screen; in the data active = activity score below about -60%
Numbers without * were called inactive.

SMILES	aSyn 5UTR act
CCOC(=O)c1ccc(N/C=C/C(=O)c2ccco2)cc1	-85.0*
COc1ccc(/C=C/C(=O)c2cc(F)ccc2OC(=O)c2ccccc2OC)cc1OC	68.0
COc1ccccc1C(=O)Nc1cc2ccccc2oc1=O	-172.2*
FC(F)(F)Oc1ccc(Nc2nc3ccccc3o2)cc1	-259.5*
CSCC[C@@H](C(=O)Nc1ccc2c(c1)OCCO2)N1Cc2ccccc2C1=O	-84.7*
O=C(NCCc1ccccc1)c1cnc2n(c1=O)CCS2	-79.5*
C#CCn1c(=NC(=O)c2ccc(Br)s2)sc2cccc(OC)c21	-113.0*
O=C(Nc1cccc2nsnc12)c1ccc2c(c1)OCO2	-109.7*
Cc1cc(-c2nnco2)c(C)n1-c1ccccc1	-101.2*
C/C(=N/N=C(\C)c1ccccc1O)c1ccccc1O	-114.8*
CCCNC(=O)Cn1nc([N+](=O)[O-])c([N+](=O)[O-])c1C	-77.2*
Cc1ccc2oc(-c3ccc(NC(=O)c4cccnc4)cc3)nc2c1	-161.7*
COc1ccc(/C=C(\C#N)C(=O)OCC(=O)Nc2ccc(-c3nc4ccc(C)cc4s3)cc2)cc1	-69.6*
CCCOc1cccc(C(=O)Nc2ccc3c(c2)OCCO3)c1	-61.8*
CCCS(=O)(=O)N1CCCC(C(=O)Nc2ccc3c(c2)CCC3)C1 (stereo not given)	-70.8*
O=C(Nc1ccc(-c2noc(CCc3ccccc3)n2)cc1)c1cccnc1	-67.3*
N#Cc1ccccc1OCC(=O)NC(=O)NCc1ccco1	-83.3*
COc1cccc2cc(-c3ccnc(N)n3)oc12	-80.1*
COC(=O)CSc1nc2cc(OC)ccc2cc1C#N	-133.1*
COc1ccc(/C=C/C(=O)Oc2cccc(/C=N/NC(=O)Cc3ccc(Br)cc3)c2)cc1	-80.3*
Cn1cccc1C1NC(=O)c2c(sc3c2CCC(C(C)(C)C)C3)N1 (stereo not given)	-97.1*
Cc1cc(C(=O)N/N=C/c2cccc(Cl)c2Cl)no1	-107.8*
N#Cc1cc2cc3c(cc2nc1SCC(=O)N1CCCC1)OCCO3	-84.6*
O=C(Nc1nnc(SCc2ccccc2)s1)c1cccs1	-66.7*
COc1ccc(NC(=O)/C=C/c2cccc(F)c2)cn1	-196.1*
SMILES	aSyn 5UTR act
COc1ccc(Nc2c([N+](=O)[O-])ccc3c2=NC2(CCCCC2)N=3)cc1	-63.8*
c1ccc2sc(Nc3nc4cc5c(cc4s3)OCO5)nc2c1	-264.1*
CN1CCC(Oc2ccc(Sc3ccccc3)cc2)CC1	-76.8*
O=C(CCSc1ccccn1)Nc1ccc(Br)cc1	-152.9*
COc1ccccc1CCNC(=O)C(=O)c1cn(CC(=O)N2CCOCC2)c2ccccc12	-105.5*
CC(C)C(=O)Nc1nc(-c2ccc3c(c2)CCN3C(=O)C2CC2)cs1	-101.5*
O=C(Nc1nnc(CCc2ccccc2)s1)c1ccco1	-87.2*
CC1Oc2ccccc2C=C1/C=N/NC(=O)c1ccccc1 (stereo not given)	-159.1*
C(=C\c1ccccn1)/c1cccnc1	-75.6*
Fc1ccc(-c2csc(N3CCOCC3)n2)cc1	-129.3*
O=C(CSc1nnnn1C1CCCC1)c1ccc2c(c1)OCCO2	-102.2*
Cc1ccc2c(CC(=O)Nc3nc(C)cs3)coc2c1	-70.3*
O=c1cnc2ccccc2n1Cc1ccc(Br)cc1	-65.0*
COc1ccc(NC(=O)CN(C)C(=O)/C=C/c2ccc(S(=O)(=O)N3CCCCCC3)cc2)cc1	59.5
Cc1cccc(NC(=O)c2onc3c2CCCC3)c1C	-162.0*
O=C(Nc1nnc(-c2ccc3c(c2)CCCC3)o1)C1CCCCC1	-84.3*
Cc1ccccc1-c1nnc(CN2CCC(C)CC2)o1	-76.5*
O=C(Nc1ccc(C(F)(F)F)cc1)c1ccc2nc[nH]c2c1	-78.1*
Cc1cc(N2CCOCC2)nc2ccc(NC(=O)CCC(=O)N3CCN(c4ccccc4)CC3)cc12	-87.4*
O=C(NCCc1cccs1)C1CC(c2ccccc2[N+](=O)[O-])=NO1 (stereo not given)	-92.9*
COC(=O)c1cccc(NC(=O)c2onc3c2CCCC3)c1	78.7
COC(=O)c1ccc(CC(=O)c2nc3ccccc3s2)cc1	-63.1*
OCCN=C1CCCc2c1[nH]c1ccc(Br)cc21	62.2
Cc1ccc(SCc2ccc(C(=O)Nc3nccs3)o2)cc1	-78.5*
COc1cc(C2=NOC(C(=O)NCc3ccc(F)cc3)C2)cc(OC)c1OC (stereo not given)	77.1
SMILES	aSyn 5UTR act
COc1cccc(NC(=O)N2CCCCCC2)c1	-88.1*
COc1cc(SC)ccc1C(=O)Nc1ccccc1	-184.1*
CCOc1ccc(N/C=C/C(=O)c2ccc(OC)c(OC)c2)cc1	-175.4*
Cc1ccc(-n2nnnc2Sc2nc([N+](=O)[O-])nn2C)cc1	-70.6*
O=C(Nc1ccccc1)Nc1c(F)cccc1F	-65.7*
Clc1ccc(/C=C/c2nc3ccccc3[nH]2)c(Cl)c1	68.2
Cc1cc2nnc(SCC(=O)NCc3ccco3)n2c2ccccc12	-184.1*
CCOC(=O)c1sc(NC(=O)c2ccc(C)s2)cc1C	-170.4*
O=C(NC(=S)Nc1ncc(Br)cc1Br)c1ccccc1	-152.9*
COc1cccc(CNc2cnc3ccccc3c2)c1O	-218.5*
COc1ccc(-n2ncc3c(SCC(=O)N4CCN(c5ccccc5OC)CC4)ncnc32)cc1	-74.0*
O=C(/C=C/Sc1ccc(C(F)(F)F)cn1)c1ccccc1	-72.4*
COc1cccc(C(=O)Nc2ccc3nc4n(c(=O)c3c2)CCCC4)c1	-76.4*
O=C(CSCc1ccc(F)cc1)Nc1ccc(F)cc1	-76.3*
O=C(CSc1ncnc2c1cnn2-c1ccccc1)NC1CCCC1	-64.2*
COC(=O)C1=C(O)/C(=C\c2cc(C)n(-c3ccccc3C)c2C)N=C1C	-81.7*
O=C(Nc1ccc(N2CCOCC2)c2nonc12)C1CCCC1	-142.0*
CCOc1ccc(N2C(=O)/C(=C/c3ccccc3)N=C2SC)cc1	-89.0*
Cc1ccc(-c2ccc(S(=O)(=O)N3CC(C)OC(C)C3)cc2)cc1 (stereo not given)	-78.3*
O=C(COc1ccccc1Cl)NC(=S)N1CCc2ccccc21	-86.7*
COC(=O)C1=C(CN2CCCc3ccccc32)NC(=O)NC1c1ccc(F)cc1 (stereo not given)	79.2
CC(/C=N/N1CCN(c2ccccc2)CC1)=C\c1ccco1	-101.4*
CCCCn1c(/C=N/Nc2nc3ccccc3[nH]2)nc2ccccc21	-432.6*
COc1cc(NC(=O)c2c(F)cccc2F)nc(OC)n1	-117.4*
Cc1ccc2oc(Nc3nc(C)c(C)c(C)n3)nc2c1	-99.4*
SMILES	aSyn 5UTR act
CCOC(=O)Nc1ccc2nc3n(c(=O)c2c1)CCCCC3	-79.4*
CCOc1ccc(-c2ccc(SCc3ccccn3)nn2)cc1	-131.9*
Cc1ccc(NC(=S)Nc2cccc3cnccc23)cc1	-102.3*
Cc1cnc(C(=O)Nc2ccc(F)cc2)cn1	-100.9*
CNC[C@@H](Cc1ccccc1)NC[C@@H](CC1CCCCC1)NCCCc1ccccc1	124.9
Cc1ccccc1CSCC(=O)Nc1ccccc1F	-79.5*
Cc1ccc(-c2cn3nc(C)c(C)nc3n2)cc1	72.7
O=C(NCCc1ccccc1)c1c[nH]c2c(F)cccc2c1=O	-93.5*
O=C(Nc1c(C(=O)Nc2ccc3c(c2)OCCO3)cnn1-c1ccccc1Cl)c1ccco1	-102.1*
CCCC/C=C1\CCc2c([nH]c3ccccc23)C1=O	-75.0*
COC(=O)/C(=C/c1cccc([N+](=O)[O-])c1)NC(=O)c1ccc(OC)cc1	-216.3*
O=[N+]([O-])c1cc(CN2CCN(c3ccccc3)CC2)c(O)c2ncccc12	82.0
Cc1ccc(S(=O)(=O)NCc2ccccc2)cc1C(=O)NC1CCC(C)CC1 (stereo not given)	-64.0*
O=C(/C=C/N1CCOCC1)c1ccc(-c2ccccc2)cc1	-123.2*
COc1cccc(C(=O)CSc2nnnn2C2CCCCC2)c1	-74.3*
CS/C(N)=N/C(=S)Nc1cccc(Cl)c1	-142.8*
COc1ccc(-c2ccc3ccccc3n2)cc1OC	-171.4*
O=C(Nc1ccc(N2CCOCC2)c(Cl)c1)C1CCCCC1	-68.6*
CSc1ccc(C2NC(=O)c3ccccc3N2)cc1 (stereo not given)	-126.1*
CS(=O)(=O)N1N=C(c2ccc3nccnc3c2)CC1c1ccccc1 (stereo not given)	-79.1*
COc1ccc(-n2c(C)cc(-c3cn4cccc(C)c4n3)c2C)cc1	-78.8*
